Shown are actives, neighbours in structure and some others; about 3.4% of the full set was active somewhere.
HGIII-sPLA2 inh = Blocks human group III sPLA2 activity; Q9NZ20; QFRET BODIPY PC-A2 liposome hydrolysis, fluorescence; inhibition, % at 12.2 µM; 370,000 tested, 0.56% active; AID 743126;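 active means inhibition above mean plus 3 SD of compounds lying within the high and low control bounds, cut at about 19% in these data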
KLK7 zymogen act = proKLK7 (human) activation, primary screen | P49862 | purified proKLK7, EDANS-DABCYL substrate fluorescence; 100% is mature enzyme control, 0% vehicle | activation, % at 7 µM | 370,000 tested, 0.9% active;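 active means activation above the mean of all tested compounds plus 3 SD, computed per campaign excluding outliers beyond control limits, cut at about 13% in these data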
ADAM10 inh = ADAM10 inhibition, QFRET primary screen; recombinant ADAM10, EDANS/DABCYL FRET peptide cleavage, 3 h; inhibition, % at 7 µM; 370,000 tested, 0.62% active; AID 720582;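 active means inhibition above a per-campaign cutoff equal to the mean of compounds falling between control-based bounds plus 3 SD, cut at about 20% in these data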
Target sequence (O14672 214-748 limits assumed): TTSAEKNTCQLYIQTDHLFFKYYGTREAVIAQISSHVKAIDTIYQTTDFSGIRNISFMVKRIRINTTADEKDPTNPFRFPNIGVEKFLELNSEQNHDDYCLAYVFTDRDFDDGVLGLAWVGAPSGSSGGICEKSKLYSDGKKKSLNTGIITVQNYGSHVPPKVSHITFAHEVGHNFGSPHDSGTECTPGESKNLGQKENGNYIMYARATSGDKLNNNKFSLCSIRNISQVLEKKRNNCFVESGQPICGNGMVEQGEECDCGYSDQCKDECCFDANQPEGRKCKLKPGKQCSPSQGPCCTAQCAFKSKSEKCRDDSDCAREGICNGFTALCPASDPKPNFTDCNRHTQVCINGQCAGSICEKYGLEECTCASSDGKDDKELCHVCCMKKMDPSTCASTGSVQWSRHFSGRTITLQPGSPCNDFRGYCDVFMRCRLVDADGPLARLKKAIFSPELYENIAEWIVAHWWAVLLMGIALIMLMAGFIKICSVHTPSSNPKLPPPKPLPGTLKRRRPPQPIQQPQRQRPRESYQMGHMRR
ADAM17 inh = ADAM17 inhibition, QFRET primary screen. inhibition, % at 6.95 µM. P78536. 370,000 tested, 0.83% active. recombinant ADAM17, EDANS/DABCYL FRET peptide cleavage;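 active means inhibition above the mean of compounds lying between control limits plus 3 SD, set per campaign, cut at about 8.5% in these data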
PLC-gamma1 inh = PLC-gamma1 (human) inhibition, primary screen. P19174. purified PLC-gamma1, fluorogenic substrate, fluorescence. inhibition, % at 12.2 µM. 370,000 tested, 0.84% active; in the data active means inhibition above about 9.5%
PLCb3 inh = inhibitors of human phospholipase C beta3 | Q01970 | Purified PLC-beta3, fluorogenic substrate, fluorescence | inhibition, % at 12.2 µM | 370,000 tested, 0.18% active | AID 720704; in the data active means inhibition above about 11%
ADAM10 ctr = counter-screen for ADAM17 exosite inhibitors: inhibitors of human ADAM10; inhibition, % at 6.95 µM; shares compounds with ADAM17 inh; recombinant ADAM10, EDANS/DABCYL FRET peptide cleavage, 3 h; 2,900 tested, 47% active;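 active means mean inhibition over the triplicate runs exceeds the activity threshold set in the earlier primary screen, cut at about 20% in these data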
ADAM17 confirm = human ADAM17 inhibition, confirmation; 2,900 tested, 65% active; AID 743257; shares compounds with ADAM17 inh; inhibition, % at 6.95 µM; recombinant ADAM17, EDANS/DABCYL QFRET peptide cleavage;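 active means mean inhibition across replicates above the hit cutoff set in the primary screen, cut at about 8.5% in these data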
Of the large screens only hits and unclear results are named; the others gave an inactive call (follow-up assays come after a bar, where shown).

COc1ccc(C(=O)N(Cc2sccc2C)C2CCS(=O)(=O)C2)cc1 (stereo unspecified)	ADAM17 inh 9.1 | ADAM10 ctr inactive | ADAM17 confirm inactive
CCN(c1ccc(NC(=O)COC(=O)C2CCN(c3ccc(C(F)(F)F)cn3)CC2)cc1)C(C)C	ADAM17 inh 8.9 | ADAM10 ctr 37 | ADAM17 confirm 18
CC(=O)Nc1ccc(Sc2ncnc3scc(-c4ccccc4)c23)cc1	ADAM17 inh 10 | ADAM10 ctr inactive | ADAM17 confirm 10.0
CC1CCC(=O)N(CCOc2ccccc2)CC1 (stereo unspecified)	none
CCC(CC)C(=O)Nc1cccc(C(=O)Nc2ccc(S(=O)(=O)Nc3ccc(C)cc3)cc2)c1	ADAM17 inh 8.8 | ADAM10 ctr 22 | ADAM17 confirm 17
O=C(CSc1ccc(-c2ccc(-n3cccn3)cc2)nn1)Nc1ccccc1F	none
CCCC#Cc1ccc2c(c1)O[C@H](CN(C)S(=O)(=O)c1cccc(OC)c1)[C@H](C)CN([C@H](C)CO)S2(=O)=O	ADAM17 inh 9.6 | ADAM10 ctr 25 | ADAM17 confirm 13
CCOc1cc(C(=O)OCC(=O)Nc2ccc(SC(F)F)cc2)cc(OCC)c1OCC	ADAM17 inh 10 | ADAM10 ctr 38 | ADAM17 confirm 18
Nc1nc2c(ncn2[C@@H]2O[C@H](C(=O)NC3CCCCC3)[C@@H](O)[C@H]2O)c(=O)[nH]1	none
[O-][n+]1ccccc1C(O)CSc1ccccc1 (stereo unspecified)	none
CNC(=S)N1N=C(c2ccc(Br)cc2)CC1c1ccc(Br)cc1 (stereo unspecified)	ADAM17 inh 12 | ADAM10 ctr 27 | ADAM17 confirm 17
COc1ccc(Nc2nc(N)nc(CSC(=S)N3CCCCC3C)n2)cc1 (stereo unspecified)	ADAM17 inh 9.7 | ADAM10 ctr inactive | ADAM17 confirm 10
Cc1cccc(C)c1NC(=O)C(CCc1ccccc1)N1CCN(CCN(C)C)CC1 (stereo unspecified)	none
Nc1ccc2nc(-c3ccccn3)[nH]c2c1	none
O=C(OCCOc1cccc(Cl)c1)c1cc(S(=O)(=O)N2CCOCC2)ccc1F	ADAM17 inh 10 | ADAM10 ctr inactive | ADAM17 confirm inactive
CCOC(=O)c1ccc(NC(=O)C2(c3ccc(Cl)cc3)CCCC2)cc1	none
Nc1nc(Nc2cccc(C(F)(F)F)c2)nc(C(F)(F)F)n1	ADAM17 inh 15 | ADAM10 ctr 23 | ADAM17 confirm 16
CN(C(=O)COC(=O)CCc1c[nH]c2ccccc12)C(c1ccccc1)c1ccccc1	ADAM17 inh 11 | ADAM10 ctr 28 | ADAM17 confirm 15
Oc1c(C(c2ccccn2)N2CCCCC2)cc(Cl)c2cccnc12 (stereo unspecified)	ADAM17 inh 26 | ADAM10 ctr inactive | ADAM17 confirm 27
COCCn1c(Cc2ccccc2)nnc1SC(C)C(=O)NC1CC1 (stereo unspecified)	none
CN1CCN(C(=O)/C(=C/c2cccs2)NC(=O)c2ccco2)CC1	none
COc1ccc(C)cc1NC(=O)CN(C)S(=O)(=O)c1ccc2c(c1)CCCN2C(C)=O	ADAM17 inh 9.0 | ADAM10 ctr inactive | ADAM17 confirm inactive
C=C(C)CNC(=S)N/N=C/c1ccc(NC(C)=O)cc1	none
CCOC(=O)C1CCCN(CCC(=O)Nc2cccc(Cl)c2C)C1 (stereo unspecified)	none
CN(c1ccccc1)S(=O)(=O)c1cccc(C(=O)Nc2cccc(C(=O)NC3CC3)c2)c1	ADAM17 inh 9.2 | ADAM10 ctr inactive | ADAM17 confirm inactive
Cc1ccccc1-n1nnnc1SCC(=O)NCC1CCCO1 (stereo unspecified)	none
O=Cc1cc([B-](F)(F)F)cs1	none
O=C(COC(=O)C1CCN(S(=O)(=O)c2ccc3c(c2)OCCO3)CC1)Nc1ccc(C(F)(F)F)cc1	ADAM17 inh 8.7 | ADAM10 ctr inactive | ADAM17 confirm 11
C=CCC[C@H](Cc1ccc(F)cc1)C(=O)OC[C@H](Cc1c[nH]c2ccccc12)NC(=O)[C@@H](CC=C)CC(=O)N[C@@H](CO)Cc1ccccc1	none
O=C(SCC(O)C(O)CS)c1cccs1 (stereo unspecified)	ADAM17 inh 43 | ADAM10 ctr 31 | ADAM17 confirm 64
Nc1ncncc1-c1ccccc1Cl	none
CC(C)CC(NC(=O)C(NC(=O)OC(C)(C)C)C(C)C)C(=O)N1CCCC1C(N)=O (stereo unspecified)	none
Cc1cc(NC(=O)/C=C/c2ccccc2Cl)no1	none
O=C(NC(CSCc1ccccc1)C(=O)N/N=C/c1ccc(O)cc1O)c1ccc([N+](=O)[O-])cc1 (stereo unspecified)	ADAM17 inh 14 | ADAM10 ctr inactive | ADAM17 confirm 17
N#Cc1c(-c2ccccc2)c(-c2ccccc2)nn(CC(=O)NNC(=O)Nc2ccc(Cl)cc2)c1=O	ADAM17 inh 14 | ADAM10 ctr 23 | ADAM17 confirm 19
COCCCNc1ccn2nc(-c3ccccc3)cc2n1	none
O=C1[C@H]2[C@@H](c3ccc(C(F)(F)F)cc3)N[C@]3(CCCN(Cc4ccc(F)cc4)C3=O)[C@H]2C(=O)N1Cc1ccccc1	ADAM17 inh 8.9 | ADAM10 ctr 24 | ADAM17 confirm 13
CCNC(=O)N(C)[C@H]1C[C@H]2c3[nH]c4c(-c5ccccc5)cccc4c3CCN2C(=O)[C@H]1[C@H](C)O	none
CC(=O)c1cccc(NC(=O)C(OC(=O)c2cccc(S(=O)(=O)N(C)c3ccccc3)c2)c2ccccc2)c1 (stereo unspecified)	ADAM17 inh 9.1 | ADAM10 ctr 24 | ADAM17 confirm 12
Cc1[nH]c2ccccc2c1/C=N\NC(=O)CNc1ccc2c(c1)OCO2	ADAM17 inh 13 | ADAM10 ctr inactive | ADAM17 confirm inactive
CN1CCN(Cc2c(O)ccc3c(=O)c(Oc4ccccc4Cl)c(C(F)(F)F)oc23)CC1	none
O=C(COn1nnc2ccc(S(=O)(=O)N3CCOCC3)cc21)NCCc1ccccc1	ADAM17 inh 13 | ADAM10 ctr inactive | ADAM17 confirm inactive
CNC(=S)N1CCC(NC(=O)C(Cc2ccccc2)NC(C)=O)CC1 (stereo unspecified)	none
O=C(OCCC1Oc2cccnc2NC1=O)c1ccc([N+](=O)[O-])cc1 (stereo unspecified)	ADAM17 inh 9.1 | ADAM10 ctr inactive | ADAM17 confirm inactive
C/C(=N/NC(=O)c1nnn(-c2nonc2N)c1COc1ccccc1)c1ccc(O)cc1	none
CSc1ncccc1C(=O)OCC(=O)Nc1ccc(C)c(S(=O)(=O)N2CCOCC2)c1	none
CN(Cc1ccccc1)Cc1c(O)ccc2ccccc12	none
Cc1ccc(C(=O)Oc2ccc(N3C(=O)CCC3=O)c(C)c2)cc1	none

Bioassay records from PubChem BioAssay.
